GSTO1 counter: counter-screen for RBBP9 inhibitors: inhibitors of human GSTO1; inhibition, % at 5.96 µM; 300,000 tested, 1.1% active; AID 1974; P78417; recombinant GSTO1, activity-based probe fluorescence polarization;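 active = inhibition above the campaign mean inhibition plus 3 SD, cut at about 35% in these data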;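 also: 0% = GSTO1-1 with DMSO and 100% = wells lacking GSTO1-1 enzyme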
Target sequence (P78417 whole entry, looked up): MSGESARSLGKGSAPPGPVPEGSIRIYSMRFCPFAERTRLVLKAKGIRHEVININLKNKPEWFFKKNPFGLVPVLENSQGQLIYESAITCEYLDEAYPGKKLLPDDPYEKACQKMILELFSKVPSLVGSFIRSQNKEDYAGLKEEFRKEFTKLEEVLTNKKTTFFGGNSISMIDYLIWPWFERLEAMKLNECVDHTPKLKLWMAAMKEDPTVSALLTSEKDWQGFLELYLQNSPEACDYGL
Fam108B counter: Fam108B inhibition, counter-screen for RBBP9 inhibitors; recombinant Fam108B, FP-Rh probe fluorescence polarization; inhibition, % at 9.51 µM; 300,000 tested, 0.33% active; AID 1947;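 active = inhibition above the screen mean inhibition plus 3 SD, computed separately per campaign, cut at about 18% in these data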;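 also: inhibitors lower polarization as less probe binds the enzyme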
PAD4 inh: inhibitors of human PAD4; Q9UM07; recombinant PAD4, RCA probe fluorescence polarization; inhibition, % at 6.36 µM; 330,000 tested, 0.41% active;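 active = percent inhibition above a cutoff equal to the mean of all tested compounds plus 3 SD, cut at about 15% in these data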;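 also: 0% = PAD4 with RCA probe and DMSO and 100% = probe without PAD4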
pPAFAH FP inh: inhibitors of human plasma PAF acetylhydrolase (pPAFAH). 330,000 tested, 1.5% active. recombinant pPAFAH, FP-rhodamine probe fluorescence polarization. AID 463082. inhibition, % at 3.39 µM;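 active = inhibition above the mean inhibition across the screen plus 3 SD, cut at about 25% in these data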;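 also: inhibitors block binding of the rhodamine activity-based probe so polarization drops; 0% = enzyme with DMSO and 100% = wells lacking pPAFAH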
PME-1 inh: blocks human protein phosphatase methylesterase 1; recombinant PME-1, FP-Rh probe fluorescence polarization; inhibition, % at 5.9 µM; 320,000 tested, 0.53% active;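 active = inhibition above the campaign mean of all compounds plus 3 SD, cut at about 26% in these data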;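 also: competitive labeling of PME-1 active site by serine hydrolase directed probe; 0% = PME-1 with DMSO and 100% = wells lacking PME-1 enzyme; inhibitors block probe labeling so polarization falls and inhibition rises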
Target sequence (Q9Y570 whole entry, looked up): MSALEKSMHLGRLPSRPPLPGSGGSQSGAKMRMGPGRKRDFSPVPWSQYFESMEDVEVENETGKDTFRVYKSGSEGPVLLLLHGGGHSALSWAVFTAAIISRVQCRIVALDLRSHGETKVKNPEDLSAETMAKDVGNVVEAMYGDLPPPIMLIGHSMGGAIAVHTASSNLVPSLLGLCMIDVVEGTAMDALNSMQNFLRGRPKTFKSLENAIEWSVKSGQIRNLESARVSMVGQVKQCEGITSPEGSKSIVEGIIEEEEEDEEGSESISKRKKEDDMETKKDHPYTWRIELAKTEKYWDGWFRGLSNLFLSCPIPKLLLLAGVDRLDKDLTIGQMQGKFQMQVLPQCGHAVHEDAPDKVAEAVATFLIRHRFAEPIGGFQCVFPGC
* marks the source's active call; other numbers are inactive results. A selection: hits, their analogues and other compounds. The true share with any hit is near 2.3%.

CN(C(=O)COC(=O)CSc1ccc(C(N)=O)cc1[N+](=O)[O-])C1CCCCC1 was read as GSTO1 counter -0.5, Fam108B counter -1.4, PAD4 inh -7.7, pPAFAH FP inh 11.1 and PME-1 inh -3.9.
C=CCn1c(=O)n(CCOC)c(=O)c2sc3ccccc3c21 was read as GSTO1 counter 7.5, Fam108B counter -4.3, PAD4 inh 2.3, pPAFAH FP inh 27.6* and PME-1 inh -7.7.
For CC(C)C(=O)Nc1nnc(SCC(=O)NC2CCCC2)s1 the results were GSTO1 counter 3.6, Fam108B counter 1.2, PAD4 inh 1.3, pPAFAH FP inh 8.7 and PME-1 inh 0.4.
`O=C(CSc1nnc(-c2ccc(O)cc2)n1Cc1ccccc1)NNC(=O)c1ccc(Br)cc1` gave GSTO1 counter -1.4, Fam108B counter 2.4, PAD4 inh -1.8, pPAFAH FP inh 4.5 and PME-1 inh -1.1.
`CCOC(=O)C1=C(c2ccccc2)N=c2s/c(=C\c3ccco3)c(=O)n2C1c1cccs1` (centres undefined) gave GSTO1 counter 10.3, Fam108B counter 1.6, PAD4 inh -4.3, pPAFAH FP inh 29.1* and PME-1 inh -1.2.
Screening O=C(NC1CCOCC1)C1CCC(=O)N(CCc2cccc(F)c2)C1 (centres undefined) returned GSTO1 counter 2.5, Fam108B counter -2.4, PAD4 inh 0.3, pPAFAH FP inh 2.3 and PME-1 inh 3.9.
O=C(O)CCN1C(=O)/C(=C\c2cccc(OCC(=O)Nc3ccc(Cl)cc3)c2)SC1=S was read as GSTO1 counter -66.5, Fam108B counter -8.7, PAD4 inh -12.1, pPAFAH FP inh 24.4 and PME-1 inh 10.6.
`Cc1nonc1C1CCCN1C(=O)c1cc(COc2ccc(F)cc2Cl)on1` (centres undefined) gave GSTO1 counter 2.5, Fam108B counter 1.6, PAD4 inh 3.9, pPAFAH FP inh 7.0 and PME-1 inh -1.1.
Screening COc1ccc(NC(=O)Nc2cc(NC(=O)Nc3ccc(OC)cc3)c(C)nc2C)cc1 returned GSTO1 counter 6.5, Fam108B counter 0.0, PAD4 inh 0.0, pPAFAH FP inh 3.9 and PME-1 inh -0.8.
`O=C(O)COc1ccccc1C(Nc1ccccn1)c1cc(Cl)c2cccnc2c1O` (centres undefined) gave GSTO1 counter 17.3, Fam108B counter 9.7, PAD4 inh -0.2, pPAFAH FP inh 32.3* and PME-1 inh 3.6.
`CCOc1cc(N2CCOCC2)c(OCC)cc1NC(=O)COC(=O)CCOc1cc(C)ccc1C` gave GSTO1 counter 5.9, Fam108B counter -0.8, PAD4 inh 2.6, pPAFAH FP inh 11.6 and PME-1 inh 5.3.
For COc1ccc(C(=O)C(C)OC(=O)CCN2C(=O)C3CC=CCC3C2=O)cc1 (centres undefined) the results were PAD4 inh -1.7, pPAFAH FP inh -5.8 and PME-1 inh 1.8.
Screening CC(C)=NOC(=O)c1ccc(-c2ccccc2)cc1 returned GSTO1 counter -0.2, Fam108B counter 1.4, PAD4 inh -0.4, pPAFAH FP inh 30.2* and PME-1 inh 4.9.
CCCc1cc(=O)[nH]c(SCC(=O)c2ccc(S(=O)(=O)N3CCCC3)cc2)n1 was read as GSTO1 counter 36.6*, Fam108B counter 0.4, PAD4 inh -1.4, pPAFAH FP inh 4.3 and PME-1 inh 5.2.
`CCOc1ccc(CCNC(=O)COC(=O)c2nc(Cl)ccc2Cl)cc1OCC` gave GSTO1 counter 8.2, Fam108B counter -0.4, PAD4 inh 1.0, pPAFAH FP inh 3.9 and PME-1 inh -4.1.
`O=C(COC(=O)c1cccc(S(=O)(=O)N2CCN(c3ccccc3)CC2)c1)NCc1ccco1` gave GSTO1 counter 5.3, Fam108B counter 2.1, PAD4 inh 4.1, pPAFAH FP inh 25.6* and PME-1 inh 7.4.
For C/C(N)=C(/C#N)C(=O)COC(=O)[C@@H](NC(=O)c1ccccc1Cl)C(C)C the results were GSTO1 counter 6.9, Fam108B counter 3.6, PAD4 inh -2.8, pPAFAH FP inh -0.4 and PME-1 inh -2.0.
Cc1ccc(N=C2S/C(=C\c3cn(CC(=O)O)c4ccccc34)C(=O)N2C)cc1 was read as GSTO1 counter -6.5, Fam108B counter 7.0, PAD4 inh -6.6, pPAFAH FP inh 25.8* and PME-1 inh -2.0.
Screening CCOC(=O)C1=C(O)/C(=C\c2ccc(CNS(=O)(=O)c3ccc(Br)cc3)o2)N=C1C returned GSTO1 counter 19.1, Fam108B counter -2.4, PAD4 inh -3.1, pPAFAH FP inh 27.7* and PME-1 inh 2.3.
For CC(=O)NCc1ccc(C(=O)COC(=O)COc2ccc(Cl)c(C)c2)s1 the results were PAD4 inh -1.5 and pPAFAH FP inh 27.3*.
Screening N#CC(c1ccccc1)c1ccc(=O)[nH]n1 (centres undefined) returned GSTO1 counter 3.3, Fam108B counter 0.5, PAD4 inh -0.5, pPAFAH FP inh 1.3 and PME-1 inh 4.2.
CCn1c2ccccc2c2cc(NC(=O)C(C)C)ccc21 was read as GSTO1 counter -0.3, Fam108B counter 2.1, PAD4 inh 1.1, pPAFAH FP inh 9.1 and PME-1 inh -3.6.
`O=C(NCCO)c1cc2ccccc2cc1O` gave GSTO1 counter 6.2, Fam108B counter -1.4, PAD4 inh -3.9, pPAFAH FP inh 2.8 and PME-1 inh -1.3.
CC1(C)Cc2c(C#N)c(N3CCN(C(=O)c4ccccc4Cl)CC3)nc(-c3ccco3)c2CS1 was read as GSTO1 counter 5.5, Fam108B counter -3.0, PAD4 inh -4.4, pPAFAH FP inh 34.4* and PME-1 inh 3.9.
For CCCC(=O)N(Cc1cc(=O)[nH]c2ccccc12)c1ccccc1OC the results were GSTO1 counter -4.3, Fam108B counter -1.6, PAD4 inh -6.5, pPAFAH FP inh -2.0 and PME-1 inh 3.2.
`O=C(CNC(=O)c1ccc(Cl)c([N+](=O)[O-])c1)NCC1CCCO1` (centres undefined) gave GSTO1 counter 3.3, Fam108B counter -0.7, PAD4 inh 4.5, pPAFAH FP inh 3.4 and PME-1 inh 3.0.
`Cc1ccccc1OCCC(=O)OCC(=O)NNC(=O)c1cccs1` gave PAD4 inh 0.5, pPAFAH FP inh 24.9* and PME-1 inh -1.0.
Screening CC(=O)N1CCN(S(=O)(=O)c2cccc(C(=O)NCCC3=CCCCC3)c2)CC1 returned GSTO1 counter -6.0, Fam108B counter 1.8, PAD4 inh -3.8, pPAFAH FP inh 0.3 and PME-1 inh -0.8.
For O=C(CN1CCN(Cc2ccc(F)cc2Cl)C1=O)NCCc1ccc(Cl)cc1 the results were GSTO1 counter -4.0, Fam108B counter -0.6, PAD4 inh 0.2, pPAFAH FP inh 34.4* and PME-1 inh 7.2.
Screening CCc1ccc(OC)c(S(=O)(=O)Nc2ccc(Cc3ccncc3)cc2)c1 returned GSTO1 counter 4.0, Fam108B counter 1.9, PAD4 inh -2.1, pPAFAH FP inh 26.4* and PME-1 inh 27.0*.
For CCC(C)NC(=O)Cn1ccc2cc(S(=O)(=O)N3CCCCCC3)ccc21 (centres undefined) the results were GSTO1 counter 2.9, Fam108B counter -3.6, PAD4 inh -1.3, pPAFAH FP inh 2.7 and PME-1 inh -0.9.

Bioassay records as filed in PubChem BioAssay.
